# Data: the supplement of paper PMC4166925
# ± gives the standard deviation of the averaged measurements. Whole data set: some 33,000 sequences, median “E-score (dimensionless, -0.5 to 0.5)” near -0.046, cut for the highest 2% near 0.36. Only a selection was taken, and the highest values are over-represented in it overall.
# Test system: T1, SpTbr T-box DNA-binding domain (GST fusion)
# T1 sequence: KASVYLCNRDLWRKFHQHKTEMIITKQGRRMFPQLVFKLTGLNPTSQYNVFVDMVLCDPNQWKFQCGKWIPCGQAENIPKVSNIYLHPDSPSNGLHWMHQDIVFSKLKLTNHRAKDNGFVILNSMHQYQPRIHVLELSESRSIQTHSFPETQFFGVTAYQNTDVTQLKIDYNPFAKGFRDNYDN
# Experiment: PBM E-score of 8-mer (E-score (dimensionless, -0.5 to 0.5)); Tbr is Tbrain of the sea star Patiria miniata (Pm) or the sea urchin Strongylocentrotus purpuratus (Sp); higher = stronger binding preference
# Details: the construct has about 5 more residues each side
# Method: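 Universal protein-binding microarray (Agilent AMADID 016060, 60-bp probes with a 35-bp variable region) incubated with 200 nM GST-fused Strongylocentrotus purpuratus Tbr T-box DNA-binding domain (residues 362-554) in PBS pH 7.5. Scored for every ungapped 8-mer (given with its reverse complement) as E-score (range -0.5 to 0.5; >0.45 counts as bound) and Z-score of median probe intensity. Two replicate arrays (datasets 1 and 2).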
# 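Further: protein at 200 nM in PBS on universal double-stranded arrays.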
row,Sequence,PBM E-score of 8-mer
1,CACTCTCC,0.0753 ± 0.021
2,CACCTAAG,0.383 ± 0.019
3,AACAACAC,0.373 ± 0.013
4,GAGTGTCA,0.4478 ± 0.0016
5,ATCAATCC,-0.172 ± 0.082
6,GGTGGGGA,0.248 ± 0.033
7,ACACATTC,0.38 ± 0.022
8,CAACTCTA,-0.0379 ± 0.031
9,CGGTAGCA,0.276 ± 0.031
10,CACTGAGC,0.00197 ± 0.0073
11,GGTCACAA,0.2073 ± 0.00096
12,ACGCCCAT,0.0516 ± 0.054
13,CAGGCTAC,-0.221 ± 0.014
14,AAGGGAAA,-0.289 ± 0.05
15,ATGGGGGC,-0.283 ± 0.021
16,CTGTGTCA,0.247 ± 0.015
17,TCGCCAGA,0.0255 ± 0.017
18,ACTCGCAG,0.0332 ± 0.026
19,AGTTCGCC,0.0613 ± 0.039
20,GGTGGCAA,0.4 ± 0.011
21,GGTGTTTA,0.386 ± 0.015
22,TATGATAA,-0.00343 ± 0.017
23,ATCACCCG,0.12 ± 0.057
24,ACACTTCA,0.412 ± 0.0084
25,CTGCGATA,0.0968 ± 0.04

row,Sequence,PBM E-score of 8-mer
1,AGTGTTGA,0.351 ± 0.006
2,CCCACACA,0.199 ± 0.038
3,ATAGAGCG,-0.0811 ± 0.011
4,ATAGGTGC,0.412 ± 0.012
5,TCGCACCA,0.434 ± 0.023
6,CTTAACCC,-0.000625 ± 0.011
7,GGGTGAAA,-0.0551 ± 0.015
8,AGTGTCAT,0.405 ± 0.017
9,CGGTGTAA,0.216 ± 0.014
10,ACGGTGTA,0.137 ± 0.026
11,GCTACCTA,-0.0771 ± 0.051
12,CGCTCAAA,0.00388 ± 0.065
13,ATAAGAGC,-0.19 ± 0.022
14,TCTGTGAA,0.329 ± 0.017
15,TCGTATCA,0.129 ± 0.031
16,TAAAGCTA,-0.171 ± 0.036
17,AACTTAAT,-0.0641 ± 0.021
18,GGCGCGAA,0.463 ± 0.011
19,AACACCTT,0.479 ± 0.0049
20,GTCACAAA,0.125 ± 0.032
21,AACAGGTA,0.0912 ± 0.072
22,GCGCTACC,0.295 ± 0.0067
23,CTGCCAAC,0.0901 ± 0.035
24,CGTGACAG,0.217 ± 0.019
25,TCACACCA,0.4853 ± 0.0026

row,Sequence,PBM E-score of 8-mer
1,GTATGGCA,0.0595 ± 0.0057
2,AGTAATCG,0.087 ± 0.023
3,GTCCAGCA,-0.295 ± 0.06
4,ACACTTGC,0.4 ± 0.0054
5,CTCGGGCC,-0.167 ± 0.0065
6,GTGCGACA,0.398 ± 0.012
7,GGCGCGAC,0.369 ± 0.017
8,ATGCGGGA,-0.193 ± 0.03
9,GCTTGTCA,0.12044 ± 2.8e-05
10,AACTGTGG,0.128 ± 0.0018
11,GCGCGTGA,0.344 ± 0.033
12,CGGTGATA,0.111 ± 0.0075
13,CGTGCCAC,0.254 ± 0.041
14,AGTGCGGA,0.257 ± 0.023
15,AACACCAT,0.377 ± 0.021
16,CCGACAAC,0.159 ± 0.048
17,AGCGTGAC,0.3372 ± 0.0013
18,AGGTGACT,0.276 ± 0.001
19,ATTGACAA,0.298 ± 0.026
20,CTGTTAAC,0.312 ± 0.028
21,ATCGCAAG,0.177 ± 0.03
22,CACTCAGG,-0.0871 ± 0.041
23,CTCAAGGC,-0.137 ± 0.013
24,ACAGATGT,0.152 ± 0.018
25,ATATAGGC,-0.0504 ± 0.058

row,Sequence,PBM E-score of 8-mer
1,CACACCGC,0.332 ± 0.037
2,AGGAGGTC,-0.269 ± 0.036
3,ACGAGAAC,0.186 ± 0.0072
4,AACCTTCA,-0.0641 ± 0.013
5,AGTGAGAA,0.422 ± 0.014
6,AGGTGGAG,0.158 ± 0.025
7,TCATTACA,-0.0133 ± 0.029
8,CGTATCTC,-0.174 ± 0.0059
9,CTTCGCAA,0.341 ± 0.029
10,GGTGTCAA,0.4808 ± 0.0038
11,ACGTGACC,0.135 ± 0.082
12,GGAGCCCC,-0.206 ± 0.022
13,AAACGTGT,0.368 ± 0.018
14,ACGGCAGT,-0.173 ± 0.031
15,ACACACAA,0.148 ± 0.02
16,GCCACCTA,0.285 ± 0.036
17,CACACCCA,0.421 ± 0.02
18,AATGCGAA,0.0358 ± 0.024
19,ATACCCTG,-0.119 ± 0.008
20,CTGTGTTA,0.195 ± 0.079
21,AAGTAGAA,0.0466 ± 0.046
22,ATTCACTC,0.115 ± 0.056
23,GATGCGAC,0.216 ± 0.022
24,CGAGGTAC,-0.11 ± 0.026
25,AGGTGAAA,0.266 ± 0.045

row,Sequence,PBM E-score of 8-mer
1,AGCTGTCA,0.382 ± 0.022
2,CCCTGTAA,0.137 ± 0.0029
3,AAAAGATA,-0.0313 ± 0.063
4,AAACGTGA,0.156 ± 0.0067
5,GCCGTTTA,0.0646 ± 0.08
6,AGTGCGAG,0.408 ± 0.022
7,GGGTGACA,0.4258 ± 0.0018
8,CGTGTTGA,0.3014 ± 0.0019
9,ATCACCAC,0.113 ± 0.004
10,GTTGTTAA,0.339 ± 0.034
11,ACAAGGTC,0.202 ± 0.026
12,CAAAGGTC,-0.105 ± 0.028
13,AAGTGAAG,0.13 ± 0.049
14,CCTGACAG,0.121 ± 0.0013
15,TGCCCACA,0.0199 ± 0.1
16,GTTCAATA,-0.174 ± 0.0066
17,CCACTTGC,0.192 ± 0.049
18,GCTGTGAC,0.161 ± 0.042
19,GCTGCCAA,0.0847 ± 0.029
20,ATGCAGAG,-0.18 ± 0.023
21,CGAGGTGC,0.445 ± 0.0072
22,CCGCAGAC,-0.143 ± 0.042
23,GCAGGTGA,0.414 ± 0.011
24,AGACACTC,0.129 ± 0.029
25,ATCGTTGC,-0.00439 ± 0.021

row,Sequence,PBM E-score of 8-mer
1,AAGGTGAA,0.187 ± 0.0077
2,AATTGGAC,-0.187 ± 0.049
3,GGGTGTCA,0.475 ± 0.0055
4,CACACTTC,0.4456 ± 0.0039
5,AAGTTGGT,-0.0114 ± 0.097
6,ACACCGGT,0.246 ± 0.055
7,CACCTATA,0.392 ± 0.015
8,AACGTGTA,0.135 ± 0.074
9,GCCTAAGC,-0.159 ± 0.006
10,CAGCGCGA,0.199 ± 0.0059
11,CTAAACCA,-0.0751 ± 0.046
12,ACACTTAC,0.4 ± 0.024
13,GTGCTAAA,0.384 ± 0.026
14,ACGAGCTA,-0.118 ± 0.015
15,GCTTTGCA,0.0233 ± 0.069
16,CCGTTAAC,0.228 ± 0.007
17,CGGTCAGC,-0.186 ± 0.18
18,AAGGAGAG,-0.168 ± 0.0067
19,GGGCGTCA,0.376 ± 0.017
20,CATGAAAC,-0.146 ± 0.031
21,CTATAGAG,-0.282 ± 0.072
22,CTCACCAA,0.133 ± 0.059
23,CTCGCGCA,0.248 ± 0.021
24,AGCAACAA,0.1945 ± 0.00053
25,TAACCTCA,-0.153 ± 0.018

row,Sequence,PBM E-score of 8-mer
1,GGCACCCC,0.22 ± 0.003
2,AAGGGTGA,0.136 ± 0.04
3,CACACGTG,0.383 ± 0.0078
4,CTACTACC,-0.112 ± 0.033
5,CTTACGCC,0.177 ± 0.0022
6,AAAAGTGA,0.169 ± 0.069
7,CTGCGACA,0.198 ± 0.036
8,GCGTTAAC,0.374 ± 0.011
9,CGACACCG,0.257 ± 0.037
10,GTAGGTTA,-0.184 ± 0.0098
11,GGGTGAGA,0.424 ± 0.0073
12,GGATGGAC,-0.203 ± 0.0084
13,TATGCGAA,0.131 ± 0.068
14,CACCTGGA,0.297 ± 0.025
15,CATGCGAG,0.106 ± 0.012
16,TAATATTA,-0.13 ± 0.033
17,AGAGTTCG,-0.121 ± 0.068
18,CTACGCAC,0.0937 ± 0.02
19,AGGTCAAT,-0.202 ± 0.093
20,AAGCTCTA,-0.245 ± 0.027
21,AAGGTGCT,0.4354 ± 0.0022
22,CGTCGCAC,0.327 ± 0.0036
